This is a sample that favours compounds with a hit; in the whole collection about 2.3% have one here.
Pf Dd2 inh = P. falciparum Dd2 growth inhibitors, primary screen, SYBR Green fluorescence, single dose replicates; 72 h; stronger effect = lower value; activity change, % at 10 µM; actives 2.3% (n = 94,000); AID 1159554, 2015; in the data active means activity change below about -80%
C diff growth = C. difficile growth inhibitors, primary screen, HTS; Clostridium difficile clinical isolate growth, OD600, 24 h; stronger effect = lower value; growth activity, negative = inhibition, % at 16 µg/mL (by protocol); actives 0.25% (n = 86,000); AID 1259249, 2017;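 active means mean growth activity at or below -80% and every replicate also at or below -80%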;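 further: 0% = DMSO wells and -100% = levofloxacin 16 µg/mL wells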
* = called active by the depositor; ! = not active in a repeat.

SMILES | Pf Dd2 inh | C diff growth
Cc1ccc(OC(=O)N(C)C[C@@H]2OCc3ccccc3-c3c(n(C)c4ccccc34)C(=O)N([C@@H](C)CO)C[C@@H]2C)cc1 | -40.1 | 0.8
C/C=C/c1ccc(C2[C@@H]3CN(Cc4cccnc4)C[C@H]2N3)cc1 (stereo partly specified) | -84.2*! | -0.1
C/C=C/c1ccc(C2[C@@H]3CN(Cc4ccccn4)C[C@H]2N3)cc1 (stereo partly specified) | -13.0 | 1.1
COC(=O)[C@H]1[C@H](CO)[C@H]2Cn3c(ccc(-c4cccc(C(=O)N(C)C)c4)c3=O)[C@@H]1N2CC1CC1 | 20.1 | -2.4
C/C=C/c1ccc(C2[C@@H]3CN(C(C)=O)C[C@H]2N3)cc1 (stereo partly specified) | -6.9 | 1.8
C/C=C/c1ccc(C2[C@@H]3CN(Cc4cccc(F)c4)C[C@H]2N3)cc1 (stereo partly specified) | -88.2*! | 70.2
Cc1ccc(OC(=O)N(C)C[C@H]2OCc3ccccc3-c3c(n(C)c4ccccc34)C(=O)N([C@H](C)CO)C[C@@H]2C)cc1 | -87.5* | 14.0
C/C=C/c1ccc([C@H]2[C@H]3CN(C(=O)Cc4ccncc4)CCCCN3[C@H]2CO)cc1 | -30.3 | -1.4
O=C(O)[C@H]1[C@H](CO)[C@H]2Cn3c(ccc(-c4ccncc4)c3=O)[C@@H]1N2C(=O)C1CCCC1 | 24.5 | 1.2
